# Results reported in PubChem BioAssay (EPA / NIEHS).
# Inconclusive results are not listed. Calls of active or inactive are those of the source. The calls were made as follows: active = hit-call score of the fitted dose curve at least 0.9, where 1 is the maximum; inconclusive = response in the unintended direction; inactive = score below 0.9.
# Experiment: ACEA_AR_agonist_AUC_viability: ACEA Biosciences xCELLigence Real-Time Cell Analysis on Androgen Receptor Agonism for Viability (AID 2283775);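 as to AC50: viability read 80 hours after compound addition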
# Summary of the method: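 Read-out is area under the impedance curve at 80 h post-dose in 22Rv1 cells, with DMSO as baseline and signal loss taken as reduced viability. Compounds ran in duplicate from 100 uM final.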
Compound,outcome,AC50
CC(O)C(=O)O (centres undefined),inactive,–
O=C1OC2(c3ccccc31)c1cc(Br)c(O)c(Br)c1Oc1c2cc(Br)c(O)c1Br,inactive,–
ClC1=C(Cl)C(Cl)(Cl)C(Cl)=C1Cl,–,74.8 µM (active)
C=C(C)C(=O)OCCC(F)(F)C(F)(F)C(F)(F)C(F)(F)C(F)(F)C(F)(F)F,inactive,–
COCC(C)OCC(C)O (centres undefined),inactive,–
NC(=O)N(O)[C@@H]1C=C[C@H](Oc2cccc(Oc3ccc(F)cc3)c2)C1,–,40.8 µM (active)
OC1CCCCC1,inactive,–
CCCCCCCCCCCCCCCS(=O)(=O)Oc1ccccc1,inactive,–
CCCCCCCCCCCCN1CCCC1=O,–,50 µM (active)
Oc1cc2ccccc2c2ccccc12,–,18.1 µM (active)
OCCC(F)(F)C(F)(F)C(F)(F)C(F)(F)C(F)(F)C(F)(F)F,inactive,–
CCCCC(CC)COC(=O)CCCCC(=O)OCc1ccccc1 (centres undefined),inactive,–
Cc1cc(C)c(O)c(C)c1,inactive,–
CCOC(=O)CC(O)(CC(=O)OCC)C(=O)OCC,inactive,–
COC(=O)CCCCC(=O)OC,inactive,–
CCCCOCCO,inactive,–
COc1cc(CCC(=O)CC(=O)CCc2ccc(O)c(OC)c2)ccc1O,–,68.5 µM (active)
CCCCC(CC)COC(=O)CCCCC(=O)OCC(CC)CCCC (centres undefined),inactive,–
O=[N+]([O-])c1ccc(O)cc1,inactive,–
